Rows were chosen to be rich in hits. Some 0.99% of all compounds tested hit in one or more screens of this group.
L3MBTL1 block – qHTS Assay for the Inhibitors of L3MBTL1; Lethal(3)malignant brain tumor-like protein 1 (Homo sapiens), Q9Y468; AlphaScreen L3MBTL1–H3K9me1 peptide binding; Potency, µM (top dose mostly 57.1 µM), without a hit: at the highest dose activity, negative = inhibition, hits mostly inhibitors; 230,000 compounds, 0.66% hits; AID 485360, 2010; note: nearly all actives have a fitted effect of over 60% in size
Target sequence (Q9Y468 whole entry, looked up): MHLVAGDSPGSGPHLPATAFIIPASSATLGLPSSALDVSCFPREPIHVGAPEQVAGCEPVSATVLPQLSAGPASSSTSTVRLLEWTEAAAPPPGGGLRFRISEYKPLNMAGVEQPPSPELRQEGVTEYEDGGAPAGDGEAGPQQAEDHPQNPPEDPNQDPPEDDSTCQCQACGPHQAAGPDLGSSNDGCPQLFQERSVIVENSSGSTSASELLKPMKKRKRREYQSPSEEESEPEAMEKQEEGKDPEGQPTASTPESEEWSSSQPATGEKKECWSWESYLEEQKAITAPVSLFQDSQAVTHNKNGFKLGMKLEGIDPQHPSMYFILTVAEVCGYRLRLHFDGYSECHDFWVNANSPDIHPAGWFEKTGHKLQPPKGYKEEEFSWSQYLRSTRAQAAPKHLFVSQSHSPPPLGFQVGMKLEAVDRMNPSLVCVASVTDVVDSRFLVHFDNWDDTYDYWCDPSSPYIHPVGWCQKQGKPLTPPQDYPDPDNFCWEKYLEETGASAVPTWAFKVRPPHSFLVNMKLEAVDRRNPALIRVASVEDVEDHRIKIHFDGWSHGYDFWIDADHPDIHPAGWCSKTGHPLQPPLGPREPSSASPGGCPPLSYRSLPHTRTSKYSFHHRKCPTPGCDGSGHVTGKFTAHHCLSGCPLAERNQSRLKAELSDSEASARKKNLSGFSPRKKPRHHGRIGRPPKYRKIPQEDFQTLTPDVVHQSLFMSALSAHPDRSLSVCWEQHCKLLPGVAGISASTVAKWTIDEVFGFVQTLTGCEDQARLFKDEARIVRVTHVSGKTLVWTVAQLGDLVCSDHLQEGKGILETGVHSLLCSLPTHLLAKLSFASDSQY
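Read-out is AlphaScreen signal from streptavidin donor and nickel chelate acceptor beads (10 ug/mL final each) bridging L3MBTL1 (50 nM) and biotinylated K9-monomethylated H3(1-15) peptide (75 nM), after 30 min compound exposure at room temperature.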
RECQ1 inh-1 – qHTS Assay for Inhibitors of RecQ-Like Dna Helicase 1 (RECQ1); ATP-dependent DNA helicase Q1 (Homo sapiens), P46063; RECQ1 DNA unwinding, red fluorescence kinetic read; Potency, µM (series often up to 57.3 µM), without a hit: top-dose activity, negative = inhibition, actives largely listed as inhibitors; 240,000 compounds, 0.54% hits; AID 2549, 2010;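 note: plate controls were vehicle for no effect and no enzyme for full effect; nearly all actives have a fitted effect of over 30% in size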
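50 nM RECQ1T1 preincubated 15 min with compound in Tris pH 8.0 buffer with MgCl2, DTT, Tween-20 and 2.5 ug/ml poly(dI-dC); started with 200 nM TAMRA/BHQ-2 forked duplex and 2 mM ATP. Unwinding read as fluorescence (525/598 nm), two reads 2 h apart.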
WRN inhibitor – qHTS for Inhibitors of WRN Helicase | Bifunctional 3'-5' exonuclease/ATP-dependent helicase WRN (Homo sapiens), Q14191 | 360,000 compounds, 0.46% hits | WRN helicase unwinding, fluorescent forked duplex, kinetic | AID 651768, 2012 | Potency, µM (doses to about 114 µM), for the others: at the top dose activity change, negative = inhibition, most hits filed as inhibitors; note: nearly all actives have a fitted effect of over 55% in size
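Kinetic red-fluorescence monitoring (525/598 nm) tracks WRN helicase activity after 100 nM fluorophore-quencher forked duplex and 2 mM ATP are added to 20 nM enzyme pretreated 15 min at room temperature with compound.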
FEN1 inhibitor – qHTS Assay for the Inhibitors of Human Flap endonuclease 1 (FEN1). Potency, µM (highest dose often 114 µM), for the others: at the top dose activity change, negative = inhibition, actives largely listed as inhibitors. P39748. Recombinant FEN1 flap cleavage, fluorescence, 15 min. 390,000 compounds, 0.35% hits; note: nearly all actives have a fitted effect of over 65% in size
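With each library titrated from low to high concentration, compounds met 10 nM FEN1 for 15 min at room temperature before 50 nM substrate was added; readings at 0 and 15 min fed four-parameter Hill curve fits.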
BLM helicase inh – qHTS Assay for Inhibitors of Bloom's syndrome helicase (BLM); RecQ-like DNA helicase BLM (Homo sapiens), P54132; 350,000 compounds, 0.2% hits; Potency, µM (top dose mostly 56.1 µM), for inactives: at the top dose activity change, negative = inhibition, usual class: inhibitors; recombinant BLM DNA unwinding, fluorescence dequenching;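 note: plate controls were vehicle for no effect and no enzyme for full effect; nearly all actives have a fitted effect of over 35% in size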
RECQ1 conf – Confirmation qHTS Assay for Inhibitors of RecQ-Like Dna Helicase 1 (RECQ1); RECQ1 helicase DNA unwinding, fluorescence; shares compounds with RECQ1 inh-1; 610 compounds, 28% hits; Potency, µM (series often up to 229 µM), for inactives: at the highest dose activity change, negative = inhibition, most hits filed as inhibitors; note: nearly all actives have a fitted effect of over 45% in size
RECQ1 ADP FP – Counterscreen for RECQ1 Inhibitors: ADP Fluorescence Polarization Displacement Assay. shares compounds with RECQ1 inh-1. ADP fluorescence polarization displacement counterscreen. Potency, µM (doses to about 228 µM), for inactives: at the highest dose activity change, negative = inhibition, hits mostly inhibitors. 530 compounds, 27% hits; note: nearly all actives have a fitted effect of over 45% in size
RECQ1 inh-2 – Confirmation qHTS Assay for Inhibitors of RecQ-Like Dna Helicase 1 (RECQ1) - Round 2 Cherry Picks; shares compounds with RECQ1 inh-1; recombinant RECQ1 DNA unwinding, red fluorescence; Potency, µM (titrated, usually from 119 µM), for inactives: top-dose activity, negative = inhibition, hits mostly inhibitors; 1,100 compounds, 15% hits; AID 504841, 2011; note: nearly all actives have a fitted effect of over 50% in size
* = called active by the depositor; [ ] = dose if it differs, or a comment. Calls come from the whole dose curve; as a rule, active = well fitted curve in the direction sought with a large enough effect; inconclusive = small, poorly fitted or top-dose-only effect, or another doubt; inactive = no such curve, though single readings can be large; an effect the other way counts as inactive or inconclusive. Unless noted, % is set by controls: 0 for no effect and ±100 for the full control effect; potency is the fitted concentration of half-maximal effect.

Screening COc1ccc2c(c1)c(=O)oc1cc(OCC(=O)N3CCc4ccccc4C3)ccc12 returned RECQ1 inh-1 14.1µM*, WRN inhibitor inconclusive, FEN1 inhibitor -8.8%, BLM helicase inh -19.1%, RECQ1 conf -7.1%[114 µM], RECQ1 ADP FP 0.3%[91.9 µM] and RECQ1 inh-2 inconclusive.
For Cc1cc(SCC(=O)c2ccc3c(c2)OCO3)nc2ccccc12 the results were RECQ1 inh-1 -14.1%, WRN inhibitor -19.5%, FEN1 inhibitor -14.6% and BLM helicase inh -5.0%.
Oc1ccc(-c2cn3ccccc3n2)cc1O was read as WRN inhibitor -9.7%, FEN1 inhibitor 10.0% and BLM helicase inh -2.9%.
For O=C(NCc1ccccn1)c1ccc(-c2ccccc2)cc1 the results were L3MBTL1 block 1.9%, RECQ1 inh-1 -5.9%, WRN inhibitor -16.5%, FEN1 inhibitor -15.8% and BLM helicase inh -6.8%.
Screening O=[N+]([O-])c1ccc(CSc2nnc(Cc3ccccc3)o2)cc1 returned RECQ1 inh-1 -6.6%, WRN inhibitor -6.4%, FEN1 inhibitor -15.7% and BLM helicase inh -7.2%.
`COc1ccc(/C=C/C(=O)c2cc(C(=O)/C=C/c3ccc(OC)cc3)c(O)cc2O)cc1` gave FEN1 inhibitor 15.4%.
Screening CCOc1ccc(S(=O)(=O)Nc2nc3ccccc3nc2-n2ccc(=NC(=O)c3ccccc3C)cc2)cc1 returned L3MBTL1 block -0.8%, RECQ1 inh-1 inconclusive, WRN inhibitor -25.7%, FEN1 inhibitor 0.6%, BLM helicase inh -15.6% and RECQ1 inh-2 -1.7%.
`CC(=O)Nc1ccc(C(=O)OCC(=O)N(Cc2ccccc2)C(C)(C)C)cc1` gave RECQ1 inh-1 2.5%, WRN inhibitor 15.7%, FEN1 inhibitor 8.3% and BLM helicase inh -3.0%.
For COc1ccc(C(=O)Cn2c3ccccc3n3nc(CCC(=O)O)c(=O)nc23)cc1OC the results were RECQ1 inh-1 -8.0%, WRN inhibitor 4.2%, FEN1 inhibitor 2.4%, BLM helicase inh 0.0%, RECQ1 conf 20.9% and RECQ1 ADP FP inconclusive.
Screening CC(C)(C)C(=O)O/N=C1\CCS(=O)(=O)c2sccc21 returned L3MBTL1 block 7.7%, RECQ1 inh-1 -1.3%, WRN inhibitor 7.5%, FEN1 inhibitor -7.3% and BLM helicase inh -0.9%.
COc1ccc(-c2csc(NC(=O)CN3C(=O)CCC3=O)n2)cc1OC was read as L3MBTL1 block 7.7%, RECQ1 inh-1 -4.5%, WRN inhibitor -2.4%, FEN1 inhibitor -12.1% and BLM helicase inh -6.9%.
`CCCNC(=O)C1(C)CCN(C(=O)c2cc(C)n(C(C)(C)C)n2)C1` (centres undefined) gave WRN inhibitor -0.7%.
CCN(CC)CCn1c(/N=C/c2ccc(OC)c(OC)c2)nc2ccccc21 was read as WRN inhibitor 0.5% and FEN1 inhibitor 1.0%.
For O=C(O)CCc1nn2c3ccccc3n(CC(=O)c3cccs3)c2nc1=O the results were RECQ1 inh-1 1.7%, WRN inhibitor 5.4%, FEN1 inhibitor 14.0%, BLM helicase inh -4.1%, RECQ1 conf 7.1% and RECQ1 ADP FP -3.7%.
`Cc1ccc(NC(=O)C(Cc2ccccc2)NC(=O)OCc2ccccc2)cc1C` (centres undefined) gave L3MBTL1 block 5.8%, RECQ1 inh-1 -1.9%, WRN inhibitor 7.0%, FEN1 inhibitor 0.0% and BLM helicase inh 1.4%.
For O=[N+]([O-])c1cc(Cl)ccc1Nc1nc(Nc2ccc(Cl)cc2[N+](=O)[O-])nc(N2CCOCC2)n1 the results were FEN1 inhibitor 0.4% and RECQ1 conf -7.7%[69.1 µM].
For CC1CN(CCCCSc2ccc(Cl)cc2)CC(C)O1 (centres undefined) the results were L3MBTL1 block 3.4%, WRN inhibitor -3.5%, FEN1 inhibitor 4.6% and BLM helicase inh -6.8%.
`O=C1CCCC2=C1C(c1ccc(O)c(O)c1)Nc1ccc3ncccc3c12` (centres undefined) gave L3MBTL1 block inconclusive, RECQ1 inh-1 inconclusive, WRN inhibitor inconclusive, FEN1 inhibitor inconclusive, BLM helicase inh inconclusive and RECQ1 inh-2 inconclusive.
CCc1cc2c(=O)c(-c3ccc4c(c3)OCCO4)coc2c(CN2CCCCC2C)c1O (centres undefined) was read as L3MBTL1 block -1.2%, RECQ1 inh-1 inconclusive, WRN inhibitor -2.5%, FEN1 inhibitor -16.7%, BLM helicase inh -2.6% and RECQ1 inh-2 -12.8%.
Screening Cc1ccc(C)c(CSc2nc3ccncc3n2Cc2nc(-c3ccccc3Cl)oc2C)c1 returned FEN1 inhibitor -1.2% and BLM helicase inh -2.6%.
For O=C(O)C1Nc2c(C(F)(F)F)ccc(Cl)c2C2C=CCC12 (centres undefined) the results were WRN inhibitor -11.0%, FEN1 inhibitor 10.0% and BLM helicase inh -4.5%.
`O=C(NCc1ccccn1)c1cc(-c2ccccc2Cl)nc2ccccc12` gave L3MBTL1 block -9.3%, RECQ1 inh-1 -10.3%, WRN inhibitor -4.4%, FEN1 inhibitor 2.7% and BLM helicase inh 4.4%.
`CC1(C)CC(O)(CNCc2ccc3c(c2)OCO3)CCO1` (centres undefined) gave L3MBTL1 block -3.7%, RECQ1 inh-1 -1.0%, WRN inhibitor 1.7%, FEN1 inhibitor 0.5% and BLM helicase inh -8.6%.

Compound activity (PubChem)
